# In the supplement of paper PMC10849652:
# Of roughly 8,800 targets only a part is listed; those with a hit were picked by preference. About 0.5% of all pairs of compound and target were hits. A number with no mark means an inactive call.
# Columns and labels:
# Test in all cases: log2 fold change, soluble protein after heating vs DMSO (PISA); higher = thermal stabilisation; K562 lysate, 10 uM; active = over 0.2 and 3.5 SD of the protein, either way, in both replicates (recomputed)
# vemurafenib = compound: CCCS(=O)(=O)Nc1ccc(F)c(C(=O)c2c[nH]c3ncc(-c4ccc(Cl)cc4)cc23)c1F [vemurafenib]
# Summary of the method: (§1)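 Values give the log-two fold change in thermal stability against solvent controls, from duplicates. Crude K562 extract at 1 mg/mL protein, made by dounce homogenisation in PBS pH 7.4 with 1 mM MgCl2, was treated with 10 μM compound for 30 min. After 3 min heating across 48°C-58°C, aliquots were pooled, adjusted to 0.5% NP-40 at 4°C and centrifuged at 21,000xg for 90 min. The supernatant was measured by TMTpro 16plex LC-MS/MS with channel sums equalised.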
# [1] = compound: CCCS(=O)(=O)Nc1ccc(F)c(C(=O)c2c[nH]c3ncc(Cl)cc23)c1F
# Summary of the method: as §1
# barasertib = compound: CCN(CCCOc1ccc2c(Nc3cc(CC(=O)Nc4cccc(F)c4)[nH]n3)ncnc2c1)CCOP(=O)(O)O [barasertib]
# Summary of the method: as §1
# [2] = compound: CC[C@@H]1C(=O)N(C)c2cnc(Nc3ccc(C(=O)NC4CCN(C)CC4)cc3OC)nc2N1C1CCCC1
# Summary of the method: as §1
# volasertib = compound: CC[C@@H]1C(=O)N(C)c2cnc(Nc3ccc(C(=O)N[C@H]4CC[C@H](N5CCN(CC6CC6)CC5)CC4)cc3OC)nc2N1C(C)C [volasertib]
# Summary of the method: as §1
# [3] = compound: CCn1c(C(=O)N(C2CC2)C2CC2)cc2c3c(ncn3C)c(Nc3cc(C)n(C)n3)nc21
# Summary of the method: as §1
# [4] = compound: CCn1cc(-c2ccnc3[nH]c(-c4cccc(CN(C)C)c4)cc23)c(-c2ccc(NC(=O)N(C)C)cc2)n1
# Summary of the method: as §1
# [5] = compound: CN1CCC(CNc2ccc3ncc(-c4cccc(OC(F)(F)F)c4)n3n2)CC1
# Summary of the method: as §1
# saracatinib = compound: CN1CCN(CCOc2cc(OC3CCOCC3)c3c(Nc4c(Cl)ccc5c4OCO5)ncnc3c2)CC1 [saracatinib]
# Summary of the method: as §1
# sotrastaurin = compound: CN1CCN(c2nc(C3=C(c4c[nH]c5ccccc45)C(=O)NC3=O)c3ccccc3n2)CC1 [sotrastaurin]
# Summary of the method: as §1
# alvocidib = compound: CN1CC[C@H](c2c(O)cc(O)c3c(=O)cc(-c4ccccc4Cl)oc23)[C@H](O)C1 [alvocidib]
# Summary of the method: as §1
# Tubastatin A = compound: CN1CCc2c(c3ccccc3n2Cc2ccc(C(=O)NO)cc2)C1 [Tubastatin A]
# Summary of the method: as §1
# [6] = compound: CNC(=O)C1=CC=CC=C1NC2=NC(=NC=C2Cl)NC3=C(C=C(C=C3)N4CCOCC4)OC
# Summary of the method: as §1
# defactinib = compound: CNC(=O)c1ccc(Nc2ncc(C(F)(F)F)c(NCc3nccnc3N(C)S(C)(=O)=O)n2)cc1 [defactinib]
# Summary of the method: as §1
# [7] = compound: CNc1nc(-c2ccc3c(N)n[nH]c3c2)cc(N2C[C@@H](C(=O)NC3CCCCC3)CC[C@H]2C)n1
# Summary of the method: as §1
# encorafenib = compound: COC(=O)N[C@@H](C)CNc1nccc(-c2cn(C(C)C)nc2-c2cc(Cl)cc(NS(C)(=O)=O)c2F)n1 [encorafenib]
# Summary of the method: as §1
# [8] = compound: COC(=O)[C@H](CCSC)NC(=O)C1=C(C=C(C=C1)NC[C@H](CS)N)C2=CC=CC=C2
# Summary of the method: as §1
# alisertib = compound: COc1cc(Nc2ncc3c(n2)-c2ccc(Cl)cc2C(c2c(F)cccc2OC)=NC3)ccc1C(=O)O [alisertib]
# Summary of the method: as §1
# [9] = compound: COc1cc2nc(-c3cc(F)ccc3O)nc(N[C@@H]3CNC[C@H]3C(C)(C)O)c2cc1OC
# Summary of the method: as §1
# gefitinib = compound: COc1cc2ncnc(Nc3ccc(F)c(Cl)c3)c2cc1OCCCN1CCOCC1 [gefitinib]
# Summary of the method: as §1
# Sequence of UniProt Q9UPU7 (Q9UPU7 whole entry, looked up): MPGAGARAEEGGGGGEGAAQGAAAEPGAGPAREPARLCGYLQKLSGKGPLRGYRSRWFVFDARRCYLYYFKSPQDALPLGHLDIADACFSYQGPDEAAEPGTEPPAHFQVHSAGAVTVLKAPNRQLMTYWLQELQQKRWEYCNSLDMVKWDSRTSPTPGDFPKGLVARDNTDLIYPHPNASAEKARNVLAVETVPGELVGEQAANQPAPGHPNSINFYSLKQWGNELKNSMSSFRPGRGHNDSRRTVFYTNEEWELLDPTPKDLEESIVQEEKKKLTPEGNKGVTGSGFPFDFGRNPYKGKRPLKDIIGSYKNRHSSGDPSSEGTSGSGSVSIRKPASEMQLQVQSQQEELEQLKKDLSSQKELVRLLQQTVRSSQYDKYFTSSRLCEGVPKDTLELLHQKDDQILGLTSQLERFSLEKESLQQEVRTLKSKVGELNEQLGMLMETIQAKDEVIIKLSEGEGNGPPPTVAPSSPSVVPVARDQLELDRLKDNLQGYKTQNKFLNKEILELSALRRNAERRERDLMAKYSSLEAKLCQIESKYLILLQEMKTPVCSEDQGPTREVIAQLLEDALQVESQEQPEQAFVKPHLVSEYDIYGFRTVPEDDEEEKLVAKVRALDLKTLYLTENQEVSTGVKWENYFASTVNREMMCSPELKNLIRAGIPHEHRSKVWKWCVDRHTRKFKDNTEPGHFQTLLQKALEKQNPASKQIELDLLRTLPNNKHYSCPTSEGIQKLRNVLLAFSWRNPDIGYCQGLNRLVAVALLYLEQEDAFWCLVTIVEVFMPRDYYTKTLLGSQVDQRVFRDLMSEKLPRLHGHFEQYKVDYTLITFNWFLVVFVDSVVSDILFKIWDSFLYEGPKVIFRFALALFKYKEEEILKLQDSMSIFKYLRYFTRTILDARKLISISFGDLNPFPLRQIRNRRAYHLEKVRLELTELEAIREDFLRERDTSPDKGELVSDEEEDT
# Sequence of UniProt P06753 (P06753 whole entry, looked up): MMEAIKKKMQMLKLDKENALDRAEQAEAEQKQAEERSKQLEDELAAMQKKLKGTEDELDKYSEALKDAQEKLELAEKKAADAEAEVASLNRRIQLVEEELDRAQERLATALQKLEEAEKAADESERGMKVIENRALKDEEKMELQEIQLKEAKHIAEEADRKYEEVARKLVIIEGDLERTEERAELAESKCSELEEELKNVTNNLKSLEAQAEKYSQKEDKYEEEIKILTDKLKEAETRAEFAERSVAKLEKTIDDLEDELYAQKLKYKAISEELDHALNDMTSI
# Sequence of UniProt P33981 (P33981 whole entry, looked up): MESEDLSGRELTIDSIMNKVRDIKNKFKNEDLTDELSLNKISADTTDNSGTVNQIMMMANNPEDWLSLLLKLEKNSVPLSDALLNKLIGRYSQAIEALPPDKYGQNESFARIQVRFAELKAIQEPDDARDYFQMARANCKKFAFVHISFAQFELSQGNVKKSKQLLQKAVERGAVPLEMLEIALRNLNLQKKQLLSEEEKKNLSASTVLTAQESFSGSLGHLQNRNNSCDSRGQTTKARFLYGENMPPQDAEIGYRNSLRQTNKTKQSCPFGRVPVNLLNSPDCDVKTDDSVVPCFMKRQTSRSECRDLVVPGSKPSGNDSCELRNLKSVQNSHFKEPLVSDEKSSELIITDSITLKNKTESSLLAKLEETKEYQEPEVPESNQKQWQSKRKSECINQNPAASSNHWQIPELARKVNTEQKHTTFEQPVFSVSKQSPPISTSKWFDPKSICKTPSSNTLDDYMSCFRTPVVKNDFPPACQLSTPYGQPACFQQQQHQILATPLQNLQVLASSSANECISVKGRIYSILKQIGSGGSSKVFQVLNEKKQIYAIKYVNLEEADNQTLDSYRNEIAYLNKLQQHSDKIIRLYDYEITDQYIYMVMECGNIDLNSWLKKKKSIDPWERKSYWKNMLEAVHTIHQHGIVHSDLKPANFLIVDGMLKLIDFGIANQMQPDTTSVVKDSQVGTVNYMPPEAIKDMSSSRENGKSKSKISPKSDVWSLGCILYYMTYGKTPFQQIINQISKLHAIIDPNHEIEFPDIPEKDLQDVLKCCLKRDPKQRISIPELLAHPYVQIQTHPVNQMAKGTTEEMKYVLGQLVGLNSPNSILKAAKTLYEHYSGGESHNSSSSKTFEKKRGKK
# Sequence of UniProt Q53H54 (Q53H54 whole entry, looked up): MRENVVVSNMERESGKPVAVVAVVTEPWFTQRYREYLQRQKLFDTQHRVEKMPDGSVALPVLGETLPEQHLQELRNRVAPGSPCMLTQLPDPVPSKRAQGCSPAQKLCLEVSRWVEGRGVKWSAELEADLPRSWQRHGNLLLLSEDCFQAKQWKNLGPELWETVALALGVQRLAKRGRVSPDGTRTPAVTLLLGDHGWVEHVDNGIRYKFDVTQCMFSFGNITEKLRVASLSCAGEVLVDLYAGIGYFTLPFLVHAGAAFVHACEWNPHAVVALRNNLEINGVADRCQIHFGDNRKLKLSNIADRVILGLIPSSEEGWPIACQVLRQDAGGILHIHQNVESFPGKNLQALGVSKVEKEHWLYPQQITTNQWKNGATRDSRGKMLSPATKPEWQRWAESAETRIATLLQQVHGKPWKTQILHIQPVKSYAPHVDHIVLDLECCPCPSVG
# Sequence of UniProt Q14157 (Q14157 whole entry, looked up): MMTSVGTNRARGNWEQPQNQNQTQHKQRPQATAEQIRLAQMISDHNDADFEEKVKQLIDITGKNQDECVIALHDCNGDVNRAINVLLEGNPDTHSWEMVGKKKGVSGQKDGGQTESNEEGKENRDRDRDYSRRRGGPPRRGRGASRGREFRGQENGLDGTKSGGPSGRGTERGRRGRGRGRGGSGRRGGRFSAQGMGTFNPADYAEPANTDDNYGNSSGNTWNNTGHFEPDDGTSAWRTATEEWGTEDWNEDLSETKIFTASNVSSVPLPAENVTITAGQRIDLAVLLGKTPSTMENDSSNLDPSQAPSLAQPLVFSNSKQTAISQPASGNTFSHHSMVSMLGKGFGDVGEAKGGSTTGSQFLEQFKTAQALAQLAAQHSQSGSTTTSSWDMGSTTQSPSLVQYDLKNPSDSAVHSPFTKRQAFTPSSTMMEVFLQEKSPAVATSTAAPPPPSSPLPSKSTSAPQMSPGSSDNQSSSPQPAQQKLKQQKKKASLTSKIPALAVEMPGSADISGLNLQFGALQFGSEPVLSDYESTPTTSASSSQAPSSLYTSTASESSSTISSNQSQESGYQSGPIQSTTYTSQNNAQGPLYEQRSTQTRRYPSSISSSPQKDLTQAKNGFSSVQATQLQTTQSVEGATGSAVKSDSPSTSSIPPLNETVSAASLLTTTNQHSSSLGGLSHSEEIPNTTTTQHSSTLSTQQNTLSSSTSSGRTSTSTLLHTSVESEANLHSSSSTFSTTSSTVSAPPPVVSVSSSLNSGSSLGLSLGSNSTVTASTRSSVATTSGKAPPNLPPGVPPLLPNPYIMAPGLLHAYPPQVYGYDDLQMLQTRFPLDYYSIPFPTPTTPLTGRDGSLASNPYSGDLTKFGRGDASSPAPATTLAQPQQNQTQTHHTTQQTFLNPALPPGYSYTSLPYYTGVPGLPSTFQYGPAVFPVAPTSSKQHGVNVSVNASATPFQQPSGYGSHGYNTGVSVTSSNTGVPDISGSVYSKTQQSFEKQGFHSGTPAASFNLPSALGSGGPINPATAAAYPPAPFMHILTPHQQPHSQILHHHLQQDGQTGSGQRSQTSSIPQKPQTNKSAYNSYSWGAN
# Sequence of UniProt Q9NUQ7 (Q9NUQ7 whole entry, looked up): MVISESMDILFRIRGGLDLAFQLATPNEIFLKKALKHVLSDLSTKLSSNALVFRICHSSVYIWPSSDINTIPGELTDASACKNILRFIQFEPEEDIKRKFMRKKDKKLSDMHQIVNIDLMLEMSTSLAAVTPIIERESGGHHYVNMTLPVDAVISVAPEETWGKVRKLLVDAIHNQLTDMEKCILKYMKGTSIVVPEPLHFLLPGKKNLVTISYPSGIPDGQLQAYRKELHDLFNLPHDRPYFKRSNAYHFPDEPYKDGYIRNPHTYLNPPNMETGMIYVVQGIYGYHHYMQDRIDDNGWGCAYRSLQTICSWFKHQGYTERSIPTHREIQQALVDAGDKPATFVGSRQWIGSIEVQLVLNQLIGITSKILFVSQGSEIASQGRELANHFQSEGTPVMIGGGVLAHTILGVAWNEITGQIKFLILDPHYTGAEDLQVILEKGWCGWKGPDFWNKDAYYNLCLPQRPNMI
# Sequence of UniProt Q14166 (Q14166 whole entry, looked up): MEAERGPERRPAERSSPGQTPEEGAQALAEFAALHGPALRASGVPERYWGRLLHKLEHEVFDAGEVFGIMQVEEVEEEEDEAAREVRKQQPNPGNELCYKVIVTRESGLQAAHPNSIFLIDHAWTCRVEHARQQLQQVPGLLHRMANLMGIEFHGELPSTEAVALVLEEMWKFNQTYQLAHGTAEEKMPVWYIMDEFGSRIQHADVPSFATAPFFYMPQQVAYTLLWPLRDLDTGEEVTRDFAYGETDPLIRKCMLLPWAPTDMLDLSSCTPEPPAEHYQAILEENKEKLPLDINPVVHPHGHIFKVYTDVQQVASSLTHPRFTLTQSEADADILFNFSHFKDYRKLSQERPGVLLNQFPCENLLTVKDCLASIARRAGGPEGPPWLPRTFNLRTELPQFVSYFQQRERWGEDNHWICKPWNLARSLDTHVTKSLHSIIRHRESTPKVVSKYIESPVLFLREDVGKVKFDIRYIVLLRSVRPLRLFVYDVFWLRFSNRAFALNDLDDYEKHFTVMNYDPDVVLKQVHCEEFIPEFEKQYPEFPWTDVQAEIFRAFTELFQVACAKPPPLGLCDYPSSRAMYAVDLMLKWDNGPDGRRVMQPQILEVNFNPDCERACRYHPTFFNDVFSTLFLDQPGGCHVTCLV
Target,log2 fold change (vemurafenib),log2 fold change [1],log2 fold change (barasertib),log2 fold change [2],log2 fold change (volasertib),log2 fold change [3],log2 fold change [4],log2 fold change [5],log2 fold change (saracatinib),log2 fold change (sotrastaurin),log2 fold change (alvocidib),log2 fold change (Tubastatin A),log2 fold change [6],log2 fold change (defactinib),log2 fold change [7],log2 fold change (encorafenib),log2 fold change [8],log2 fold change (alisertib),log2 fold change [9],log2 fold change (gefitinib)
TOE1 (UniProt Q96GM8),0.052,0.018,-0.053,-0.051,-0.031,-0.042,-0.022,-0.005,-0.029,0.007,-0.01,-0.136,0.027,0.019,-0.044,-0.034,0.165,-0.041,-0.011,-0.047
TRAF2 isoform 2 (UniProt Q12933),-0.004,0.012,0,0.072,-0.006,0.013,-0.034,-0.032,-0.011,-0.029,-0.006,-0.006,0.025,-0.013,0.01,0.004,-0.198,0.003,-0.007,-0.04
UBXN6 (UniProt Q9BZV1),0.046,-0.192,-0.007,-0.025,-0.075,-0.001,0.008,-0.015,-0.03,0.025,0.014,-0.087,0.03,-0.019,0.055,0.042,0.104,0.017,0.006,0.006
TMEM263 (UniProt Q8WUH6),0.086,-0.024,0.19,0.133,0.023,0.097,-0.034,-0.242,0.109,-0.003,0.013,0.266,0.116,0.213,-0.013,0.285,0.154,0.202,0.398,0.222
TBC1D2B (UniProt Q9UPU7),0.037,0.014,0.001,0.012,-0.099,-0.018,0.004,-0.041,0.033,0.062,-0.023,-0.157,0.038,0.04,-0.047,0.03,0.063,0.011,0.103,-0.001
UBAP2L isoform 5 (UniProt Q14157),-0.002,0.025,0.013,0.023,-0.006,0.013,0.028,-0.01,0.03,-0.002,0.019,0.008,0.007,0.016,0.038,0.041,-0.002,0.027,0.022,-0.031
UBP1 (UniProt Q9NZI7),-0.014,0.117,0.008,0.01,-0.017,0.007,0.228 (active),-0.24,-0.008,-0.063,0.049,-0.121,0.058,0.077,0.002,0.115,0.019,0.059,-0.011,-0.073
TRMT12 (UniProt Q53H54),0.059,-0.009,0.068,-0.17,-0.052,0.047,-0.303,0.281,-0.021,-0.047,-0.022,-0.106,-0.113,-0.058,0.007,0.041,0.088,-0.031,0.018,0.123
TIMM44 (UniProt O43615),-0.035,-0.017,0.07,-0.006,-0.034,0.022,-0.02,-0.065,0.012,-0.026,0.001,0.083,0.039,0.018,-0.017,0.056,0.08,0.082,-0.04,0.017
TTK (UniProt P33981),-0.009,0.02,0.06,0.089,-0.026,-0.048,-0.018,0.01,-0.037,0.072,-0.004,-0.141,0.616 (active),0.434 (active),0.101,0.004,-0.02,0.078,0.103,-0.102
UBA1 (UniProt P22314),0.018,0.005,0.023,-0.063,-0.036,-0.006,-0.027,0.004,-0.02,0.008,0.012,-0.082,0.007,-0.011,-0.026,-0.017,0.139,0.001,0.002,-0.01
UFSP2 (UniProt Q9NUQ7),0.074,-0.018,-0.019,0.072,-0.071,0.016,-0.011,0.002,0.036,0.018,0.034,0.024,-0.045,0.022,-0.036,0.031,0.055,0.019,0.035,-0.031
TELO2 (UniProt Q9Y4R8),0.063,0,0.088,-0.073,-0.071,0.048,-0.017,-0.043,0,0.037,-0.01,-0.164,0.035,-0.008,-0.036,0.003,0.139,0.008,-0.009,0.011
TTLL12 (UniProt Q14166),0.016,0.007,-0.001,-0.07,-0.07,0.019,-0.033,0.009,0.004,0.022,0.039,-0.212,-0.003,0.018,-0.03,-0.009,0.032,0,0.003,0.039
TGFBRAP1 (UniProt Q8WUH2),-0.031,0.02,0.031,-0.069,-0.062,0.049,0,-0.075,0.005,-0.001,-0.026,-0.153,0,0.005,-0.012,-0.015,-0.174,0.011,-0.025,-0.025
TPM3 (UniProt P06753),-0.008,0.009,-0.02,0.043,0.021,0.013,0.182,-0.062,-0.011,-0.031,0.048,0.049,-0.015,0.044,-0.003,-0.048,-0.02,-0.007,0,0.008
